This passage reports outcome results from PubChem BioAssay AID624320 (Broad Institute, 2012).

For the test, the target named is Protein disulfide-isomerase A6 (Homo sapiens) (UniProt Q15084). Put plainly: inhibitors of ERp5 insulin reduction – biochemical, insulin aggregation absorbance, dry powder samples, selectivity assay for PDI inhibitor antithrombotic project, dose response (AID 624320).

Molecules are shown by their SMILES. Activity calls are given as the source filed them.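 Rule for the calls: active = compounds lowering absorbance whose fitted half-effect dose is at most twice the highest valid tested dose; inconclusive = flat fit between 30 and 70% inhibition, or poor fit; inactive = the rest, including opposite-direction activity.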

Chain of Protein disulfide-isomerase A6 (Homo sapiens) (Q15084 whole entry, looked up): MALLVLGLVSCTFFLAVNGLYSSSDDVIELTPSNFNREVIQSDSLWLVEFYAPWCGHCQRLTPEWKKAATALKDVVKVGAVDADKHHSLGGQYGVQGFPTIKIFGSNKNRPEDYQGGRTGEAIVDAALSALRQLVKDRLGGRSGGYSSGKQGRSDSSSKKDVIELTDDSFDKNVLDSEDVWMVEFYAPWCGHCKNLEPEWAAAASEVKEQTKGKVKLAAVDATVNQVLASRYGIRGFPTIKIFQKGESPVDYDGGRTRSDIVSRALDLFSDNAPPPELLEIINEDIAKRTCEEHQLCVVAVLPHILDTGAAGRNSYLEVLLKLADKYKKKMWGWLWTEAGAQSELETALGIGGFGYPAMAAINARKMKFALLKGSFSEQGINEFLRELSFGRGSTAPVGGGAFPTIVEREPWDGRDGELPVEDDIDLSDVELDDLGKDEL

Take `C[C@H]1CN([C@@H](C)CO)C(=O)c2cccc(NS(C)(=O)=O)c2O[C@H]1CN(C)Cc1ccc(Oc2ccccc2)cc1`: the compound was classed as inactive.
